Reference: the antibiotic and cytotoxicity screens of Wong et al. (2023)
The campaign covered roughly 39,000 compounds. About 1,500 (3.8%) were called active. The sample as a whole holds a higher share of actives than the screen did.

system: HSkMC (human skeletal muscle cells); test: cytotoxicity call (relative viability < 0.9); conditions: 10 µM

| Structure (SMILES) | cytotoxicity call |
| --- | --- |
| C[C@@H]1CN([C@@H](C)CO)C(=O)c2cc(NS(=O)(=O)c3ccc(Cl)cc3)ccc2O[C@@H]1CN(C)Cc1ccc(C(F)(F)F)cc1 | active |
| C[C@@H]1CCCCO[C@H](CN(C)S(=O)(=O)c2ccc(F)cc2)[C@@H](C)CN([C@@H](C)CO)C(=O)c2cc(NC(=O)Nc3ccc(F)cc3)ccc2O1 | inactive |
| C[C@@H]1CN([C@H](C)CO)C(=O)Cc2cc(NC(=O)C3CCCCC3)ccc2O[C@H]1CN(C)Cc1ccc(Cl)c(Cl)c1 | inactive |
| O=C1CN(S(=O)(=O)Cc2ccccc2)C[C@@H]2[C@H](c3ccc(C#Cc4ccc(F)cc4)cc3)[C@@H](CO)N12 | inactive |
| O=C1C(=O)N(C[C@@H](O)COc2cccc3ccccc23)C(=O)C(=O)N1C[C@@H](O)COc1cccc2ccccc12 | inactive |
| C[C@@H]1CN([C@H](C)CO)C(=O)Cc2cc(NC(=O)CCCCCC(=O)Nc3ccccc3N)ccc2O[C@@H]1CN(C)C(=O)Nc1ccc(F)cc1 | inactive |
| C[C@H]1CN([C@@H](C)CO)C(=O)Cc2cc(NS(=O)(=O)c3ccc(F)cc3)ccc2O[C@H]1CN(C)Cc1ccc(-c2ccccc2)cc1 | active |
| Cc1noc(C)c1S(=O)(=O)N(C)C[C@@H]1Oc2ccc(NC(=O)NC3CCCCC3)cc2CC(=O)N([C@H](C)CO)C[C@H]1C | inactive |
| O=C(N/N=C/[C@H](O)[C@@H](O)[C@H](O)[C@H](O)CO[C@H]1O[C@H](CO)[C@H](O)[C@H](O)[C@H]1O)c1ccccn1 | inactive |
| O=C(CN1CCOCC1)N[C@@H]1CC[C@@H](CCNC(=O)C2CCC2)O[C@@H]1CO | inactive |
| NC(=O)CC(N)=S | inactive |
| C[C@H](CO)N1C[C@H](C)[C@@H](CN(C)Cc2ccc(-c3ccccc3)cc2)Oc2ccc(NC(=O)Nc3cccc4ccccc34)cc2CC1=O | inactive |
| Cc1cc([N+](=O)[O-])nn1CC(=O)N1CCOCC1 | inactive |
| C[C@H]1CN([C@@H](C)CO)C(=O)Cc2cc(NC(=O)c3ccncc3)ccc2O[C@H]1CN(C)S(=O)(=O)c1ccc(F)cc1 | inactive |
| C[C@@H]1CN([C@H](C)CO)C(=O)Cc2cc(NC(=O)NC3CCCCC3)ccc2O[C@@H]1CN(C)Cc1ccc(Cl)c(Cl)c1 | active |
| Cc1noc(C)c1S(=O)(=O)N(C)C[C@H]1Oc2ccc(NC(=O)Nc3ccc4c(c3)OCO4)cc2C(=O)N([C@H](C)CO)C[C@@H]1C | inactive |
| COc1ccc(S(=O)(=O)Nc2ccc3c(c2)C(=O)N([C@H](C)CO)C[C@@H](C)[C@@H](CN(C)Cc2ccc(-c4ccccc4)cc2)O3)cc1 | active |
| COc1ccc([Si](C)(C)[C@H]2[C@H](CC(=O)N3Cc4ccccc4C[C@H]3CO)O[C@@]3(C(=O)N(C)c4c(Br)cc(C)cc43)[C@@H]2C)cc1 | active |
| CCCCCCCCCC(=O)N[C@@H](Cc1c[nH]c2ccccc12)C(=O)N[C@H](CC(N)=O)C(=O)N[C@@H](CC(=O)O)C(=O)N[C@@H]1C(=O)NCC(=O)N[C@@H](CCCN)C(=O)N[C@@H](CC(=O)O)C(=O)N[C@H](C)C(=O)N[C@@H](CC(=O)O)C(=O)NCC(=O)N[C@H](CO)C(=O)N[C@@H]([C@H](C)CC(=O)O)C(=O)N[C@@H](CC(=O)c2ccccc2N)C(=O)O[C@@H]1C | inactive |
| COc1ccc(CN(C)C[C@H]2Oc3c(NC(=O)Nc4ccc(C(F)(F)F)cc4)cccc3C(=O)N([C@H](C)CO)C[C@H]2C)cc1 | inactive |

| Structure (SMILES) | cytotoxicity call |
| --- | --- |
| C=CCOC(=O)[C@@H]1[C@H]2C(=O)O[C@H](c3ccccc3)[C@H](c3ccccc3)N2[C@H](c2ccc(OCCOC(=O)[C@H]3C[C@H]4C(=O)N5CCC[C@H]5C(=O)N4[C@H]3c3ccc(O)cc3)cc2)[C@@]12C(=O)Nc1ccc(I)cc12 | inactive |
| CN1C(=O)C[C@H](C(=O)O)[C@H]1c1cccnc1 | inactive |
| Cc1ccc(S(=O)(=O)Nc2ccc3c(c2)CC(=O)N([C@@H](C)CO)C[C@@H](C)[C@H](CN(C)Cc2ccc(Cl)c(Cl)c2)O3)cc1 | inactive |
| C[C@H]1CN([C@@H](C)CO)C(=O)c2cccc(NC(=O)c3nc4ccccc4s3)c2O[C@@H]1CN(C)C(=O)Nc1cccc2ccccc12 | inactive |
| Cc1ccc(S(=O)(=O)Nc2ccc3c(c2)C(=O)N([C@H](C)CO)C[C@H](C)[C@H](CN(C)S(=O)(=O)c2ccc(F)cc2)OCCCC[C@H](C)O3)cc1 | inactive |
| O=C(C[C@H]1C[C@@H]2c3cc(NC(=O)c4cccnc4)ccc3O[C@@H]2[C@H](CO)O1)NCc1cc(F)ccc1F | inactive |
| C[C@H]1CN([C@@H](C)CO)C(=O)c2cc(NC(=O)Nc3cccc4ccccc34)ccc2O[C@@H]1CN(C)C(=O)NC1CCCCC1 | inactive |
| C[C@@H]1CCCCO[C@H](CN(C)C(=O)Nc2ccc(F)cc2)[C@H](C)CN([C@@H](C)CO)C(=O)c2cc(NC(=O)CCCN(C)C)ccc2O1 | inactive |
| COc1ccc(NC(=O)Nc2ccc3c(c2)C(=O)N([C@H](C)CO)C[C@@H](C)[C@H](CN(C)Cc2ccc(Cl)c(Cl)c2)OCCCC[C@H](C)O3)cc1 | active |
| C[C@@H]1CN([C@@H](C)CO)C(=O)c2cc(NC(=O)Nc3cccc4ccccc34)ccc2O[C@@H](C)CCCCO[C@H]1CN(C)CC1CC1 | inactive |
| O=C(NCC[C@@H]1CC[C@H](NS(=O)(=O)c2cccc(F)c2)[C@H](CO)O1)C1CC1 | inactive |
| O=C(C=CC=Cc1ccc2c(c1)OCO2)N1CCCCC1 | inactive |
| Cc1noc(C)c1S(=O)(=O)Nc1ccc2c(c1)CC(=O)N([C@H](C)CO)C[C@H](C)[C@@H](CN(C)S(=O)(=O)c1cccs1)O2 | inactive |
| C[C@H](CO)N1C[C@H](C)[C@@H](CN(C)S(C)(=O)=O)Oc2ccc(NC(=O)Nc3ccc(F)cc3)cc2C1=O | inactive |
| Cc1ccccc1S(=O)(=O)N(C)C[C@@H]1Oc2ccc(NC(=O)Nc3cc(Cl)cc(Cl)c3)cc2CC(=O)N([C@@H](C)CO)C[C@@H]1C | active |
| COc1ccc(S(=O)(=O)N(C)C[C@@H]2Oc3ccc(NC(=O)Nc4c(C)noc4C)cc3CC(=O)N([C@@H](C)CO)C[C@H]2C)cc1 | inactive |
| C[C@@H]1CN([C@@H](C)CO)C(=O)Cc2cc(NC(=O)Nc3ccc(F)cc3)ccc2O[C@@H]1CN(C)Cc1ccc(Oc2ccccc2)cc1 | inactive |
| Cc1cc(CN)cc(C)c1NC(=O)c1ccc(-c2cc(Cl)ccc2Cl)o1 | active |
| COc1ccc(S(=O)(=O)N(C)C[C@H]2Oc3c(NC(=O)c4cc(C)nn4C)cccc3C(=O)N([C@H](C)CO)C[C@@H]2C)cc1 | inactive |
| C[C@@H]1CN([C@@H](C)CO)C(=O)c2c(c3ccccc3n2C)-c2ccccc2CO[C@@H]1CN(C)Cc1ccc(C(F)(F)F)cc1 | inactive |

| Structure (SMILES) | cytotoxicity call |
| --- | --- |
| C[C@H](CO)N1C[C@H](C)[C@@H](CN(C)Cc2ccc(C(F)(F)F)cc2)Oc2ccc(NC(=O)Cn3cnnn3)cc2CC1=O | inactive |
| COc1ccc(NC(=O)Nc2ccc3c(c2)CC(=O)N([C@H](C)CO)C[C@H](C)[C@@H](CN(C)Cc2ccc(-c4ccccc4)cc2)O3)cc1 | active |
| C=CCC[C@H](Cc1ccc(F)cc1)C(=O)OC[C@H]1CCCN1C(=O)[C@H](CC=C)CC(=O)N(CCO)Cc1ccccc1 | inactive |
| Cc1cccc[n+]1C | inactive |
| O=C(C[C@H]1C=C[C@H](NC(=O)CN2CCOCC2)[C@@H](CO)O1)NC1CCCCC1 | inactive |
| CO[C@H]1CN(C)C(=O)c2cc(NC(=O)NC3CCCCC3)ccc2OC[C@H](C)N(CCc2ccccc2)C[C@@H]1C | inactive |
| C[C@H](CO)N1C[C@H](C)[C@H](CN(C)Cc2ccc(-c3ccccc3)cc2)Oc2ccc(NS(=O)(=O)c3ccc(F)cc3)cc2C1=O | inactive |
| C[C@H]1CN([C@@H](C)CO)C(=O)c2cc(NC(=O)Nc3ccc(F)cc3)ccc2O[C@@H]1CN(C)C(=O)Nc1cccc2ccccc12 | inactive |
| C[C@@H]1CN([C@H](C)CO)C(=O)c2cc(NS(=O)(=O)c3ccc(Cl)cc3)ccc2O[C@H]1CN(C)Cc1ccc(C(=O)Nc2ccccc2N)cc1 | inactive |
| C[C@H](CO)N1C[C@H](C)[C@H](CN(C)Cc2ccccc2)Oc2ncc(-c3cccc(C(F)(F)F)c3)cc2C1=O | inactive |
| C/C=C/[C@@H](CCn1cc(CCO[Si](C(C)C)(C(C)C)C(C)C)nn1)[Si](C)(C)c1ccc(OC)cc1 | inactive |
| C[C@H](CO)N1C[C@H](C)[C@@H](CN(C)C(=O)c2ccccn2)Oc2cc(C#Cc3ccc(F)cc3)ccc2S1(=O)=O | inactive |
| C[C@@H]1CN([C@@H](C)CO)C(=O)c2cc(NS(=O)(=O)c3ccc(Cl)cc3)ccc2O[C@H]1CN(C)Cc1ccc(Cl)c(Cl)c1 | active |
| C[C@H]1CN([C@@H](C)CO)C(=O)c2cc(NC(=O)NC3CCCCC3)ccc2O[C@H]1CN(C)Cc1ccc(-c2ccccc2)cc1 | inactive |
| N=C(N)N.O=C(O)O | inactive |
| Cc1ccc(S(=O)(=O)N(C)C[C@@H]2Oc3ccc(NS(=O)(=O)c4ccc(F)cc4)cc3CC(=O)N([C@@H](C)CO)C[C@@H]2C)cc1 | inactive |
| CC(=CCO)CCC(C)CCCC(C)CCCC(C)C (stereo not given) | active |
| C[C@@H]1CN([C@H](C)CN(C)C)C(=O)c2cc(NC(=O)Cc3cn(C)c4ccccc34)ccc2O[C@H]1CN(C)S(=O)(=O)c1ccc(Cl)cc1 | active |
| C=CC[C@@H](CC(=O)N[C@H](CO)Cc1ccccc1)C(=O)N[C@@H](COC(=O)[C@@H](CC=C)NC(=O)OCC1c2ccccc2-c2ccccc21)Cc1c[nH]c2ccccc12 | active |
| C[C@H]1CN([C@@H](C)CO)C(=O)Cc2cc(NC(=O)Nc3ccccc3)ccc2O[C@H]1CN(C)Cc1ccc(Oc2ccccc2)cc1 | active |
